Reference: PubChem BioAssay (Tox21)
Unmarked numbers belong to inactive results. Calls come from the whole dose curve; as a rule, active = well fitted activation curve with a large enough effect in the repeat runs; inconclusive = weak or mixed curves; inactive = flat fitted curve, though single readings scatter.

Test: Caspase-3/7 induction in CHO-K1 cells by small molecules, qHTS assay (AID 1346980); note: nearly all actives have a fitted effect of over 15% in size
Conditions: CHO-K1 caspase-3/7 induction, Caspase-Glo luminescence, 17 h; series mostly up to 92.4 µM; caspase-3/7 activation: at the top concentration
Summary of the method: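 Wild-type CHO-K1 cells exposed to compounds for 17hr at 37 C, 5% CO2. Caspase-3/7 activity then measured by Caspase-Glo 3/7 luminescence after 30min at room temperature.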
% is set by controls: 0 for no effect and ±100 for the full control effect.

Point of comparison: CCOC(=O)C(C)O (centres undefined), “caspase-3/7 activation” value -0.736%. Against it:
- c1ccc(CCCc2ccncc2)cc1 — lower, -1.86%
- CCN(CC)c1ccc(C(=C2C=CC(=[N+](CC)CC)C=C2)c2ccc(S(=O)(=O)O)cc2S(=O)(=O)[O-])cc1 — lower, -6.61%
- CC(C)(O)CCc1ccccc1 — higher, 0.196%
- CC(=O)OCC(C)C — higher, 0.607%
- CC(C)(O)c1coc(S(=O)(=O)NC(=O)Nc2c3c(cc4c2CCC4)CCC3)c1 — higher, 0.858%
- CCCCCCCCCCCCCCCC(=O)OCC — higher, 2.26%
- CC1C(C)(C)C2=C(C(=O)CCC2)C1(C)C (centres undefined) — lower, -1.21%
- CCCCCCCCCCCCCC(=O)OCC(O)CO (centres undefined) — higher, 1.76%
- CC(C)C(O)C(C)(C)CO (centres undefined) — higher, 0.0349%
- CC1CCCC(=O)C1=O (centres undefined) — higher, 0.245%
- O=C(NS(=O)(=O)/C=C/c1ccccc1)c1ccc(F)cc1Cl — lower, -2.23%
- Nc1ccc(F)cc1 — higher, 0.435%
- O=S(=O)(O)CO — lower, -1.24%
- O=CNNC=O — higher, 0.343%
- CCC(C)(C)C(=O)O — higher, 0.801%
- CCC(CO)(CO)CO — higher, 0.356%
- CCN(CC)c1cccc(O)c1 — higher, 0.0478%
- CCCCCCC(O)CCCCCCCCCCC(=O)OC (centres undefined) — lower, -1.33%
- COC(C)(C)OC — higher, 0.333%
- O=C(O)CO — higher, 0.263%
- CCCCOC(=O)CCCCC(=O)OCCCC — higher, 0.438%
- CC(=O)NCCO — higher, 5.83%
- COC1CCC=CO1 (centres undefined) — higher, -0.667%
- CCc1ccc(C)cc1 — higher, 0.226%
- O=C(O)CCS — higher, -0.565%
- CC(C)C(=O)OCCOc1ccccc1 — higher, 0.53%
- [Cl][Nd]([Cl])[Cl] — higher, -0.196%
- NC(=O)CCCCC(N)=O — lower, -0.93%
- CC(C)N(C)C — higher, -0.716%

Point of comparison: CCCCCCCC/C=C/C(=O)O, “caspase-3/7 activation” value 0.194% [at 42.5 µM]. Against it:
- CN1C(CSCC(F)(F)F)Nc2cc(Cl)c(S(N)(=O)=O)cc2S1(=O)=O (centres undefined) — lower, -0.439% [at 42.5 µM]
- Cc1cccc(C)c1NC(=O)c1cc(S(N)(=O)=O)c(Cl)cc1O — higher, 2.37% [at 42.5 µM]
- CCOc1ncc(F)c(=O)[nH]1 — lower, 0.0991% [at 42.5 µM]
- CCN(Cc1cccc(S(=O)(=O)O)c1)c1ccc(C(=C2C=CC(=[N+](CC)Cc3cccc(S(=O)(=O)O)c3)C=C2)c2ccccc2S(=O)(=O)[O-])cc1 — lower, -5.36% [at 42.5 µM]
- CSCC[C@H](NC(=O)[C@H](Cc1c[nH]c2ccccc12)NC(=O)CCNC(=O)OC(C)(C)C)C(=O)N[C@@H](CC(=O)O)C(=O)N[C@@H](Cc1ccccc1)C(N)=O — higher, 1.2% [at 42.5 µM]
- FC(F)(F)C(F)(F)C(F)(F)C(F)(F)CCI — lower, -1.18% [at 42.5 µM]
- Cc1oc(=O)oc1COC(=O)[C@@H]1N2C(=O)[C@@H](NC(=O)[C@H](N)c3ccccc3)[C@H]2SC1(C)C — lower, -0.434% [at 42.5 µM]

With CCC(Cl)CC(Cl)C(Cl)C(Cl)C(Cl)C(C)Cl (centres undefined) the caspase-3/7 activation was -6.38% [at 19 µM].
